This is part of a sample that, as a whole, favours compounds with a hit. Of some 83,000 tested, about 20% had one in any assay.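 A percent growth of 40 corresponds to 60% growth inhibition; 0 means no net growth; -100 means all cells died. Active threshold: below 10.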 Activity calls are given as the source filed them.
Columns and labels:
Assay in all cases: NCI-60 one-dose screen, 48 h (100 = growth as untreated, 0 = no growth, -100 = all killed)
Details in all cases: 10 µM unless noted
SR leukemia = test system: SR leukemia
RPMI-8226 leukemia = test system: RPMI-8226 leukemia
OVCAR-8 ovarian = test system: OVCAR-8 ovarian
OVCAR-5 ovarian = test system: OVCAR-5 ovarian
OVCAR-4 ovarian = test system: OVCAR-4 ovarian
SK-OV-3 ovarian = test system: SK-OV-3 ovarian
IGROV1 ovarian = test system: IGROV1 ovarian
OVCAR-3 ovarian = test system: OVCAR-3 ovarian
HS 578T breast = test system: HS 578T breast
NCI/ADR-RES ovarian = test system: NCI/ADR-RES ovarian
T-47D breast = test system: T-47D breast
BT-549 breast = test system: BT-549 breast
MDA-MB-435 melanoma = test system: MDA-MB-435 melanoma
MCF7 breast = test system: MCF7 breast
HCT-116 colon = test system: HCT-116 colon
HCC-2998 colon = test system: HCC-2998 colon
KM12 colon = test system: KM12 colon
SW-620 colon = test system: SW-620 colon

Measured: growth

COc1cc(OC)c(/C=C/S(=O)(=O)Cc2ccc(OC)c(N)n2)c(OC)c1
inactive: RPMI-8226 leukemia 33.1% | OVCAR-8 ovarian 11% | OVCAR-5 ovarian 50.5% | OVCAR-4 ovarian 42.1% | IGROV1 ovarian 26.4% | HS 578T breast 43.8% | NCI/ADR-RES ovarian 10.2% | T-47D breast 44.8% | MCF7 breast 12.9% | HCC-2998 colon 18.8% | KM12 colon 12.9%
active: SR leukemia 0.349% | SK-OV-3 ovarian 5.23% | OVCAR-3 ovarian -27.7% | BT-549 breast 8.17% | MDA-MB-435 melanoma 2.24% | HCT-116 colon 2.03%

COc1ccc(/C=C/C(=O)c2c(O)c(C)c(O)c3c2OC2=CC(O)=C(C(C)=O)C(=O)[C@]23C)cc1
inactive: OVCAR-4 ovarian 12.1%
active: SR leukemia -17.6% | RPMI-8226 leukemia -28.9% | OVCAR-8 ovarian -14.9% | OVCAR-5 ovarian 7.96% | SK-OV-3 ovarian -24.9% | IGROV1 ovarian -8.12% | OVCAR-3 ovarian -20.5% | HS 578T breast -9.2% | NCI/ADR-RES ovarian -13.5% | T-47D breast -17.1% | BT-549 breast -19.9% | MDA-MB-435 melanoma -66.9% | SW-620 colon 6.73% | MCF7 breast -2.88% | HCT-116 colon -8.41% | HCC-2998 colon -30.2% | KM12 colon -4.07%

CN1CCN(Cc2ccc(NC(=O)c3[nH]ncc3Nc3ncnc4[nH]ccc34)cc2)CC1
inactive: OVCAR-5 ovarian 11.6% | SK-OV-3 ovarian 18.5% | IGROV1 ovarian 16.4% | NCI/ADR-RES ovarian 71.2% | T-47D breast 21.7%
active: SR leukemia -17% | RPMI-8226 leukemia -10.4% | OVCAR-8 ovarian 6.62% | OVCAR-4 ovarian -21.7% | OVCAR-3 ovarian -57.6% | HS 578T breast -3.22% | BT-549 breast -76.2% | MDA-MB-435 melanoma 8.18% | SW-620 colon 5.63% | MCF7 breast 9.25% | HCT-116 colon 2.81% | HCC-2998 colon -14.2% | KM12 colon 3.42%

COc1cc(C2CC(=O)Nc3c2c(C)nn3-c2nc3ccccc3[nH]2)cc(OC)c1OC (stereo unspecified)
inactive: SR leukemia 83.8% | RPMI-8226 leukemia 108% | OVCAR-8 ovarian 103% | OVCAR-5 ovarian 103% | OVCAR-4 ovarian 107% | SK-OV-3 ovarian 111% | IGROV1 ovarian 85.1% | OVCAR-3 ovarian 115% | HS 578T breast 94.5% | NCI/ADR-RES ovarian 98.7% | T-47D breast 103% | BT-549 breast 113% | MDA-MB-435 melanoma 103% | SW-620 colon 97.4% | MCF7 breast 88.1% | HCT-116 colon 107% | HCC-2998 colon 93.7% | KM12 colon 123%

CCN(CC)CCCC(C)NCCCNc1cccc2cccnc12 (stereo unspecified)
inactive: SR leukemia 91% | RPMI-8226 leukemia 96.9% | OVCAR-8 ovarian 91.9% | OVCAR-5 ovarian 125% | OVCAR-4 ovarian 83.2% | SK-OV-3 ovarian 89.2% | IGROV1 ovarian 99.7% | OVCAR-3 ovarian 89.8% | HS 578T breast 105% | NCI/ADR-RES ovarian 92.3% | T-47D breast 89.5% | BT-549 breast 102% | MDA-MB-435 melanoma 106% | SW-620 colon 96.5% | MCF7 breast 95.9% | HCT-116 colon 95.4% | HCC-2998 colon 82.5% | KM12 colon 102%

O=C(O)c1ccc2c(c1Sc1ccccc1)C(=O)c1ccccc1C2=O
inactive: SR leukemia 95.6% | RPMI-8226 leukemia 106% | OVCAR-8 ovarian 105% | OVCAR-5 ovarian 101% | OVCAR-4 ovarian 92.9% | SK-OV-3 ovarian 101% | IGROV1 ovarian 92.2% | OVCAR-3 ovarian 89.6% | HS 578T breast 114% | NCI/ADR-RES ovarian 105% | T-47D breast 98.6% | BT-549 breast 83.8% | MDA-MB-435 melanoma 73.1% | SW-620 colon 121% | MCF7 breast 95.4% | HCT-116 colon 98.5% | HCC-2998 colon 105% | KM12 colon 101%

CS(=O)(=O)c1ccc(-c2cnc3ccc(-c4cccc(S(C)(=O)=O)c4)nn23)cc1
inactive: SR leukemia 21.1% | RPMI-8226 leukemia 18.8% | OVCAR-8 ovarian 53.1% | OVCAR-5 ovarian 44.2% | OVCAR-4 ovarian 72.8% | SK-OV-3 ovarian 43.4% | IGROV1 ovarian 14% | OVCAR-3 ovarian 33.3% | HS 578T breast 10% | NCI/ADR-RES ovarian 80.9% | T-47D breast 18.7% | BT-549 breast 23% | MDA-MB-435 melanoma 49.6% | MCF7 breast 18.4% | HCT-116 colon 34% | HCC-2998 colon 55.4% | KM12 colon 47.1%

c1ccc2c(Nc3cccc4ccccc34)cccc2c1
active: MDA-MB-435 melanoma -27.7%
inactive: SR leukemia 31.6% | RPMI-8226 leukemia 68.3% | OVCAR-8 ovarian 65.7% | OVCAR-5 ovarian 103% | OVCAR-4 ovarian 86% | SK-OV-3 ovarian 59.5% | IGROV1 ovarian 56.8% | OVCAR-3 ovarian 43.8% | HS 578T breast 62.6% | NCI/ADR-RES ovarian 29.8% | T-47D breast 65.2% | BT-549 breast 62.8% | MCF7 breast 43.9% | HCT-116 colon 30.3% | HCC-2998 colon 78.4% | KM12 colon 33.6%

Nc1c(C(=O)Nc2ccccc2)sc2nc3c(cc12)CN(CCc1ccccc1)CC3
inactive: SR leukemia 90% | RPMI-8226 leukemia 92.2% | OVCAR-8 ovarian 99.7% | OVCAR-5 ovarian 99% | OVCAR-4 ovarian 86.9% | SK-OV-3 ovarian 89.8% | IGROV1 ovarian 96.5% | OVCAR-3 ovarian 109% | HS 578T breast 89.1% | NCI/ADR-RES ovarian 87.3% | T-47D breast 88.1% | BT-549 breast 104% | MDA-MB-435 melanoma 102% | SW-620 colon 91.3% | MCF7 breast 85.8% | HCT-116 colon 98.3% | HCC-2998 colon 99% | KM12 colon 98.8%

CC#CC#Cc1cccc(=O)o1
inactive: RPMI-8226 leukemia 45.6% | OVCAR-8 ovarian 65.8% | OVCAR-5 ovarian 101% | OVCAR-4 ovarian 91.6% | SK-OV-3 ovarian 104% | IGROV1 ovarian 65.1% | HS 578T breast 70.9% | NCI/ADR-RES ovarian 90.1% | T-47D breast 59.9% | BT-549 breast 38.1% | MDA-MB-435 melanoma 15.2% | MCF7 breast 29% | HCT-116 colon 30.9% | HCC-2998 colon 95.8% | KM12 colon 58.8%
active: SR leukemia -9.17% | OVCAR-3 ovarian 7.67%

COc1cc(/C=N/N(C)C)ccc1O
inactive: SR leukemia 93% | RPMI-8226 leukemia 92.4% | OVCAR-8 ovarian 96.1% | OVCAR-5 ovarian 106% | OVCAR-4 ovarian 115% | SK-OV-3 ovarian 97.1% | IGROV1 ovarian 104% | OVCAR-3 ovarian 109% | HS 578T breast 87.3% | NCI/ADR-RES ovarian 107% | T-47D breast 94.4% | BT-549 breast 105% | MDA-MB-435 melanoma 106% | MCF7 breast 98.4% | HCT-116 colon 101% | HCC-2998 colon 107% | KM12 colon 103%

C=C1CC[C@@H]2[C@](C)(COC(C)=O)[C@H](OC(C)=O)CC[C@@]2(C)[C@@H]1CC(Nc1ccc(S(=O)(=O)Nc2ccc(Cl)nn2)cc1)C1=CCOC1=O (stereo partly specified)
inactive: OVCAR-8 ovarian 16.9% | OVCAR-5 ovarian 44.6% | OVCAR-4 ovarian 30.8% | SK-OV-3 ovarian 86.1% | IGROV1 ovarian 43.3% | HS 578T breast 75.6% | NCI/ADR-RES ovarian 16.7% | T-47D breast 34.1% | MCF7 breast 16.8% | HCC-2998 colon 88.5% | KM12 colon 27%
active: SR leukemia -5.26% | RPMI-8226 leukemia -19.2% | OVCAR-3 ovarian -56.1% | BT-549 breast -9.45% | MDA-MB-435 melanoma 8.13% | SW-620 colon -37.7% | HCT-116 colon -34.1%

Brc1cccc(-c2cc(-c3ccc4c(c3)OCCO4)[nH]n2)c1
inactive: SR leukemia 31.4% [25 µM] | RPMI-8226 leukemia 20.8% [25 µM] | OVCAR-8 ovarian 29.7% [25 µM] | OVCAR-5 ovarian 39.8% [25 µM] | OVCAR-4 ovarian 58.6% [25 µM] | SK-OV-3 ovarian 39.5% [25 µM] | IGROV1 ovarian 30.2% [25 µM] | T-47D breast 29% [25 µM] | BT-549 breast 41.7% [25 µM] | SW-620 colon 28.7% [25 µM] | MCF7 breast 10.6% [25 µM] | HCT-116 colon 21% [25 µM] | HCC-2998 colon 44.6% [25 µM] | KM12 colon 22.9% [25 µM]
active: OVCAR-3 ovarian -7.07% [25 µM] | NCI/ADR-RES ovarian 4.14% [25 µM] | MDA-MB-435 melanoma -40.2% [25 µM]

COC(=O)[C@@H]1CC[C@]2(C)[C@H](CC[C@@H]3O[C@@]32C)[C@@]1(C)CC(=O)c1ccoc1
inactive: SR leukemia 86.6% | RPMI-8226 leukemia 91.2% | OVCAR-8 ovarian 102% | OVCAR-5 ovarian 109% | OVCAR-4 ovarian 127% | SK-OV-3 ovarian 103% | IGROV1 ovarian 105% | OVCAR-3 ovarian 105% | NCI/ADR-RES ovarian 103% | T-47D breast 105% | BT-549 breast 105% | MDA-MB-435 melanoma 104% | SW-620 colon 88.3% | MCF7 breast 93% | HCT-116 colon 98.4% | HCC-2998 colon 93.1% | KM12 colon 108%

Cc1cc(OCc2ccc(C(F)(F)F)cc2)c2c(c1)C(=O)C=C(NCCN1CCCC1)C2=O
inactive: RPMI-8226 leukemia 29.9% | OVCAR-8 ovarian 72.3% | OVCAR-5 ovarian 87.9% | OVCAR-4 ovarian 68% | SK-OV-3 ovarian 103% | IGROV1 ovarian 74.8% | OVCAR-3 ovarian 83.9% | HS 578T breast 85% | NCI/ADR-RES ovarian 81.1% | T-47D breast 42.8% | SW-620 colon 74.7% | MCF7 breast 31% | HCT-116 colon 19.6% | HCC-2998 colon 15.2% | KM12 colon 79.1%
active: SR leukemia -11.6% | MDA-MB-435 melanoma -23.5%

Cc1ccc2c(c1)C(=O)/C(=C/c1ccc(OCC(=O)c3ccccc3)cc1)O2
inactive: SR leukemia 107% | RPMI-8226 leukemia 216% | OVCAR-8 ovarian 106% | OVCAR-5 ovarian 107% | OVCAR-4 ovarian 83.9% | SK-OV-3 ovarian 106% | IGROV1 ovarian 75.9% | OVCAR-3 ovarian 106% | NCI/ADR-RES ovarian 88.1% | T-47D breast 77.8% | BT-549 breast 112% | MDA-MB-435 melanoma 106% | SW-620 colon 108% | MCF7 breast 88.7% | HCT-116 colon 93.4% | HCC-2998 colon 125% | KM12 colon 101%

O=C(Nc1ccc(CN2CCOCC2)cc1)c1[nH]ncc1Nc1ncnc2sccc12
inactive: OVCAR-8 ovarian 11.6% | OVCAR-5 ovarian 16.1% | OVCAR-4 ovarian 13.6% | SK-OV-3 ovarian 33% | IGROV1 ovarian 16.7% | T-47D breast 17.5% | MDA-MB-435 melanoma 18.1%
active: SR leukemia -4.39% | RPMI-8226 leukemia -3.98% | OVCAR-3 ovarian -15.7% | NCI/ADR-RES ovarian 4.5% | BT-549 breast -8.71% | SW-620 colon 5.35% | MCF7 breast 8.76% | HCT-116 colon 6.07% | HCC-2998 colon -9.48% | KM12 colon 0.0776%
